Assay outcomes (PubChem BioAssay)
KB-V1 MDR tox = qHTS assay for MDR1-selective chemotherapeutics: Primary screen using the drug-selected MDR subline cells KB-V1; KB-V1 MDR cells viability, CellTiter-Glo, 72 h; Potency, µM (top dose mostly 46.1 µM), hits mostly cytotoxic; 400,000 tested, 3.4% active; AID 1347076, 2019; note: % is set by controls: 0 for no effect and ±100 for the full control effect; nearly all actives have a fitted effect of over 60% in size
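Compound-treated KB-V1 multidrug-resistant cells, 72 h, 37 degrees C; viability by CellTiter-Glo. Fitted qHTS curves give the values.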
HT1080-NT tox = qHTS for induction of synthetic lethality in tumor cells producing 2HG: qHTS for the HT-1080-NT fibrosarcoma cell line; HT-1080-NT fibrosarcoma viability, CellTiter-Glo ATP luminescence, 48 h; Potency, µM (titrated, usually from 46.1 µM), for inactives: at the highest dose activity, negative = less viability, usual class: cytotoxic; 360,000 tested, 1.6% active;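 note: NT is the 2HG producing partner of a matched IDH1 knockdown line; 0% = DMSO-treated cells and -100% = media-only wells without cells; nearly all actives have a fitted effect of over 55% in size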
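Viability by CellTiter-Glo luminescence after 48 h compound exposure at 37C of HT-1080-NT cells (750/well, RPMI, 5% FBS). % activity scaled between DMSO wells and medium-only wells, then curve-fitted and categorized by curve class.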
KB-3-1 tox = qHTS assay for MDR1-selective chemotherapeutics: Primary screen using the parental adenocarcinoma cell KB-3-1. KB-3-1 viability, CellTiter-Glo ATP luminescence, 72 h. Potency, µM (series often up to 46.1 µM), most hits filed as cytotoxic. 400,000 tested, 1.4% active. AID 1347075, 2019; note: % is set by controls: 0 for no effect and ±100 for the full control effect; nearly all actives have a fitted effect of over 60% in size
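Viability of parental KB-3-1 cells, measured by CellTiter-Glo luminescence, followed a 72 h incubation at 37 °C with pinned compounds in phenol-red-free DMEM containing 10% FBS.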
HT1080 IDH1KD tx = qHTS for induction of synthetic lethality in tumor cells producing 2HG: qHTS for the HT-1080-IDH1KD cell line; HT-1080 IDH1 knockdown viability, ATP luminescence, 48 h; Potency, µM (doses to about 46.1 µM), inactives show at the highest dose activity, negative = toxicity, hits mostly cytotoxic; 360,000 tested, 2% active; AID 686971, 2013;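 note: 0% = DMSO wells and -100% = cell-free medium wells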
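Cytotoxicity counter-line: IDH1KD HT-1080, 48 h, CellTiter-Glo. Curves classed by r2, magnitude and activity.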
SW480 rereplic = A quantitative high throughput screen for small molecules that induce DNA re-replication in SW480 colon adenocarcinoma cells. 340,000 tested, 1.8% active. SW480 DNA re-replication, Hoechst DNA content imaging, 48 h. Potency, µM (doses to about 46.1 µM), without a hit: at the top dose re-replication activation, usual class: activators. AID 624297, 2012; note: % of control where 0% means no effect; nearly all actives have a fitted effect of over 55% in size
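Per well, 250 cells were exposed to pinned compound for 48 hr. Nuclear DNA was visualised with Hoechst (40 min, 37 C) and total object intensity recorded by fluorescence scanning.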
MCF10A rereplic = A quantitative high throughput screen for small molecules that induce DNA re-replication in MCF 10a normal breast cells; AID 624296, 2012; MCF 10A DNA re-replication, Hoechst nuclear intensity, 48 h; Potency, µM (highest dose often 46.1 µM), inactives show at the highest dose activity, positive = re-replication, most hits filed as activators; 350,000 tested, 2.9% active; note: % of control where 0% means no effect; nearly all actives have a fitted effect of over 50% in size
Starred values were filed as active, the others as inactive; i = inactive; ? = inconclusive; nt = no result given; [ ] = remark or other dose. Shown are actives, neighbours in structure and some others; about 7.9% of the full set was active somewhere. Calls come from the whole dose curve; as a rule, active = well fitted curve in the direction sought with a large enough effect; inconclusive = small, poorly fitted or top-dose-only effect, or another doubt; inactive = no such curve, though single readings can be large; an effect the other way counts as inactive or inconclusive. Potency is the fitted concentration of half-maximal effect.

SMILES	KB-V1 MDR tox	HT1080-NT tox	KB-3-1 tox	HT1080 IDH1KD tx	SW480 rereplic	MCF10A rereplic
Cc1nn(-c2ccccc2)c2c1C(c1ccc3c(c1)OCO3)SCC(=O)N2 (centres undefined)	?	13.7%	i	-2.0%	23.7%	14.6µM*
COc1cc(C2SCC(=O)Nc3c2c(C)nn3-c2ccccc2)cc(OC)c1OC (centres undefined)	i	-4.2%	i	0.8%	-2.1%	0.8%
O=C(Nc1ccc2c(c1)OCO2)c1cccn(Cc2cccc([N+](=O)[O-])c2)c1=O	i	nt	i	nt	nt	nt
CN1C(=S)CN=C(c2ccccc2)c2cc(Cl)ccc21	nt	nt	nt	nt	-3.9%	0.7%
Fc1ccc(C(OCCN2CCCC2)c2ccc(F)cc2)cc1	?	-10.7%	i	-10.1%	-0.2%	?
Clc1ccc(Cl)cc1	nt	nt	nt	nt	1.5%	-1.2%
CC1CCCC(C)N1/N=C/c1c[nH]c2ccc(Br)cc12 (centres undefined)	i	20.6µM*	?	?	?	?
O=C(c1cc(C(=O)NCc2ccccc2)c(=O)n(Cc2ccccc2)c1)c1cc(Cl)ccc1O	18.4µM*	-19.8%	?	-23.9%	11.5%	?
CCOC(=O)[C@]12Cc3cc(OC)ccc3[C@H]1N(CCC(=O)OC)C(=O)c1cc(OC)ccc12	?	?	5.17µM*	?	nt	nt
Cc1cccc(C(=O)NCCC(=O)NCc2ccccc2F)c1	i	0.0%	i	5.3%	-44.4%	?
CCC(=O)Nc1ccc(C(=O)NNC(=O)c2cc([N+](=O)[O-])cc([N+](=O)[O-])c2)cc1	i	-0.1%	i	5.1%	-39.3%	11.3%
COC(=O)C1=C(c2ccc(F)cc2OCc2ccccc2)C[C@@H]2CC[C@H]1N2C(=O)NCc1ccc(C(F)(F)F)cc1	i	-2.4%	i	-4.1%	-4.5%	14.6µM*
O=C(Cc1ccccc1)N1CCN(Cc2cccc(Cl)c2)CC1	i	9.2%	i	?	1.0%	-1.1%
c1ccc(CCCN2CCN(CCOC(c3ccccc3)c3ccccc3)CC2)cc1	10.3µM*	23.1µM*	?	23.1µM*	?	5.17µM*
CC(C)(C)CC(C)(C)c1ccc(O)cc1	nt	nt	nt	nt	9.5%	?
COC(=O)C1=C(c2ccccc2OCc2ccccc2)C[C@@H]2CC[C@H]1N2C(=O)NCCc1ccc(F)cc1	i	?	?	-24.1%	5.8µM*	11.2%
CCOC(=O)[C@]12Cc3c(cc(OC)c(OC)c3OC)[C@H]1N(CCC(=O)OC)C(=O)c1ccccc12	?	?	8.2µM*	?	nt	nt
O=C(NCCCN1CCCC1)c1ccc2c(c1)N(Cc1cccc(Cl)c1)C(=O)c1ccccc1S2=O (centres undefined)	i	16.4µM*	i	?	-6.8%	2.4%
Cc1ccc(OP(=O)(NCc2ccccc2)Oc2ccc(C)cc2)cc1	14.6µM*	-1.2%	?	0.5%	?	?
CC/C(=N\N1CCCCCC1)c1c(O)n(-c2ccccc2C)c(=O)[nH]c1=O	11.6µM*	2.6%	i	3.9%	-1.4%	10.8%
CC(=O)O[C@H]1CCC2C3CCC4=CC(=O)CCC4=C3C=C[C@@]21C (some centres undefined)	8.2µM*	0.0%	?	3.7%	-7.7%	16.2%
C[C@H]1[C@H](OC(=O)CCC(=O)NCc2ccc(C(=O)O)cc2)O[C@@H]2O[C@@]3(C)CC[C@H]4[C@H](C)CC[C@@H]1C24OO3	14.6µM*	?	8.2µM*	8.2µM*	?	?
O=c1[nH]c(=S)n(CCC2=CCCCC2)c(O)c1/C=N/N1CCOCC1	i	1.8%	i	-17.3%	?	18.4µM*
Clc1ccc([C@H](Cn2ccnc2)OCc2csc3c(Cl)cccc23)c(Cl)c1	nt	nt	nt	nt	0.0%[20.6 µM]	4.1%[20.6 µM]
